For 17 molecules, growth results are on record in PubChem BioAssay (NCI).

Several values for one entry are separate records, joined by “and”; a condition that tells them apart may be missing. Equal values may be shown once. This is part of a sample that, as a whole, favours compounds with a hit. Of some 83,000 tested, about 20% had one in any assay.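 Negative percent growth values reflect cell death: -40 means 40% of the cells present at the start died, and -100 means all died.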 Activity calls are given as the source filed them. Rule for the calls: active = growth percent below 10; inactive = the rest.

The test system of the test is MDA-MB-468 breast. The experiment in a line: NCI-60 one-dose screen, 48 h (100 = growth as untreated, 0 = no growth, -100 = all killed). The settings on record: 10 µM unless noted.
Take `CC(C)=NNc1ccccn1`: the growth was 12.9% (inactive).
In the case of `O=C(O)c1cc(N=Nc2ccc(-c3ccc(N=Nc4c(S(=O)(=O)O)cc5ccc(Nc6ccccc6)cc5c4O)cc3)cc2)ccc1O`, the growth was 124% (inactive).
Take `CN1C(=O)N(C)C2C1NN=c1s/c(=C\c3ccc(C(F)(F)F)cc3)c(=O)n12` (configuration not stated): the growth is -2.71% (active).
`N=C(N=C(N)N)N1CCOCC1`: the growth was 100% (inactive) and 101% (inactive).
Turning to `Cc1ccc(-c2csc(N/N=C/c3nc4ccccc4n3C3CC3)n2)cc1`, the growth was 98.5% (inactive).
Take `Cc1nn(-c2ccccc2)c(Oc2ccccn2)c1-c1nc2ccccc2s1`: the growth was 80% (inactive).
On to `CCCCCCCCSC1=CC(=O)C(OC)=C(OC)C1=O`, for which the growth was -75% (active).
The figure for `CSc1nc(-c2ccc(F)cc2)c(C#N)c(N2CCOCC2)n1` is 87.3% (inactive); for `CCC/C(=N/NC(N)=O)c1ccco1` it is 102% (inactive).
As to `COc1ccc2c(c1)c(-c1nc(-c3c[nH]c4ncccc34)cs1)cn2CCN`, the growth is 1.91% (active).
For the molecule `O=S(=O)(NCCCNc1nccc(-c2[nH]c(-c3ccccc3)nc2-c2ccc(Cl)c(O)c2)n1)c1ccc(Br)cc1`, the growth was 25.9% (inactive).
For `COc1cccc2ccc(CC(O)(c3ccccc3)c3ccccc3)nc12`, the growth was 46.7% (inactive).
The figure for `CC(=O)c1cc(O)c2ccccc2c1O` is 63.9% (inactive); for `Clc1cc(Cl)c(Cl)nn1` it is 102% (inactive).
For `CCc1cccc2c3c(sc12)C(c1ccc(F)cc1)C(C#N)=C(N)O3` (configuration not stated), the growth is 31.2% (inactive).
To `CCCCCCSc1ncnc2nc[nH]c12` belongs 67.3% (inactive).
Consider `CN(C)c1ccc(-c2ccc3[nH]c(=O)nc(-c4ccccc4)c3c2)cn1`, for which the growth was 42.4% (inactive).
